Holding throughout (assay): NCI-60 one-dose screen, 48 h (100 = growth as untreated, 0 = no growth, -100 = all killed)
What all share (details): 10 µM unless noted

For assay [1], the system named is T-47D breast.
Assay [2] has as its system BT-549 breast.
In assay [3] the test system is MDA-MB-435 melanoma.
Assay [4] has as its system SW-620 colon.
In assay [5] the test system is MCF7 breast.
Assay [6] relates to HCT-116 colon.
The test system of assay [7] is HCC-2998 colon.
In assay [8] the test system is KM12 colon.

Compounds without any hit were thinned out: in the full panel of roughly 83,000, 20% have a hit.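 Treatment: one concentration, 48 hours, 96-well format. Scoring: percent growth, with anything below 10 considered active.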 Values without a mark were called inactive. The source made the active and inactive calls.

On to `O=[N+]([O-])c1ccc(N/N=C\c2cc(Cl)ccc2O)nc1`, for which the growth is 25.4% in assay [1]; 42.4% in assay [2]; 48.7% in assay [3]; 32.4% in assay [4]; 16% in assay [5]; 16.7% in assay [6]. The growth was 42% in assay [7] and 29% in assay [8].

Consider `O=C1C(Nc2ccc(Br)cc2)=C(I)C(=O)c2ncccc21`, for which the growth in assay [1] is -41.3% (active); in assay [2] it was 63.9%; in assay [3] it was -79% (active); in assay [4] it was -24.6% (active); in assay [5] it was -35.4% (active); in assay [6], -36.2% (active). Also, the growth in assay [7] was 87.3%; in assay [8], 49.9%.

Consider `N=C(N)c1ccc(-c2ccc(-c3ccccc3)s2)nc1`, for which the growth in assay [1] was 79.5%; in assay [2], 98.7%; in assay [3], 85.8%; in assay [4] it was 57.4%; in assay [5] it was 41.3%; in assay [6] it was 46.9%. For the same compound, the values for the growth in assay [7] and in assay [8] were 58.9% and 39.4%, respectively.

Regarding `Cc1nn(-c2ccccc2)c(Oc2ccccc2)c1/C=N/NC(=O)Cn1c(=O)sc2ccccc21`, the growth in assay [1] is 14.7%; in assay [2], 25.6%; in assay [3], 54.3%; in assay [4], 72%; in assay [5] it was 25.4%; in assay [6] it was 38.1%. Further, the values for the growth in assay [7] and in assay [8] were 72.2% and 56%, respectively.

For the compound `O=C(Nc1ncc(Cc2ccc(Cl)cc2)s1)c1ccc2c(c1)OCCO2`, the growth in assay [1] is 46.1%; in assay [2] it was 38.1%; in assay [3], 5.85% (active); in assay [4], 35.4%; in assay [5] it was 10.2%; in assay [6], 9.61% (active). The growth was 23.2% in assay [7] and 12.7% in assay [8].

As to `Cc1ccc(C(=O)Nc2ccc(CN3CCN(C)CC3)c(C(F)(F)F)c2)cc1C#Cc1cnc(N)c2ccccc12`, the growth was 30.5% in assay [1]; 51.3% in assay [2]; -97% (active) in assay [3]; -88.4% (active) in assay [4]; -81.5% (active) in assay [5]; -90.5% (active) in assay [6]. Moreover, the growth in assay [7] is -83.5% (active); in assay [8] it was -83.1% (active).

`O=C(CSc1nnc(-c2ccc(Cl)c(Cl)c2)n1-c1ccccc1)Nc1ccc(C(=O)/C=C/c2ccc(Cl)cc2)cc1`: the growth is 81.8% in assay [1]; 77.5% in assay [2]; 94.3% in assay [3]; 94.4% in assay [4]; 68.1% in assay [5]; 6.82% (active) in assay [6]. The growth was 110% in assay [7] and 99.3% in assay [8].

For `Brc1ccc(-c2nn(-c3ccccc3)cc2-c2nn[nH]n2)s1`, the growth is 89.6% in assay [1]; 93.2% in assay [2]; 103% in assay [3]; 97.1% in assay [4]; 86.7% in assay [5]; 88.5% in assay [6]. Moreover, the growth in assay [7] is 97.6%; in assay [8], 99.7%.

As for `Cn1cc(-c2csc(-c3cn(CCO)c4ccc(F)cc34)n2)c2cccnc21`, the growth is 9.75% (active) in assay [1]; 52.8% in assay [2]; 1.7% (active) in assay [3]; 29.8% in assay [4]; 34.9% in assay [5]; 35.8% in assay [6]. Also, the growth was 64.1% in assay [7] and 30.6% in assay [8].

On to `O=[N+]([O-])c1ccc(Oc2cccc3c(Oc4ccc([N+](=O)[O-])cc4[N+](=O)[O-])cccc23)c([N+](=O)[O-])c1`, for which the growth in assay [1] was 81.7%; in assay [2] it was 82.4%; in assay [3], 106%; in assay [4], 87.8%; in assay [5], 76.6%; in assay [6] it was 83.1%. Further, the growth in assay [7] was 110%; in assay [8], 86.7%.

For the compound `COc1ccc(NC(=O)c2ccc(Cl)cc2Cl)cc1`, the growth in assay [1] is 94.5%; in assay [2] it was 101%; in assay [3], 88.3%; in assay [4], 95%; in assay [5], 93.8%; in assay [6], 99.4%. For the same compound, the growth was 105% in assay [7] and 99.1% in assay [8].

On to `Cn1cc(-c2ccc3c(Nc4cccc(NC(=O)Nc5cccc(F)c5)c4)ncnc3c2)cn1`, for which the growth was 21.5% in assay [1]; 47.4% in assay [2]; 57.8% in assay [3]; 57.7% in assay [4]; 22.1% in assay [5]; 25.5% in assay [6]. Besides, the growth is 83.3% in assay [7] and 20.4% in assay [8].

For `N#C/C(=N\Nc1ccccc1)C(=O)Nc1cc(-c2ccccc2)nn1-c1ccccc1`, the growth in assay [1] was 9.7% (active); in assay [2] it was 16.2%; in assay [3], 30.3%; in assay [4], 20.2%; in assay [5], 16.4%; in assay [6], 16.1%. Further, the results for the growth in assay [7] and in assay [8] were 40.7% and 36.8%, respectively.

Consider `Cc1ccc(Nc2nc(N)nc(N)c2N=O)cc1Cl`, for which the growth was 5.56% (active) in assay [1]; 98.7% in assay [2]; 89.1% in assay [3]; 95% in assay [4]; 36.4% in assay [5]; 78.2% in assay [6]. Moreover, the growth is 86% in assay [7] and 80.6% in assay [8].

Turning to `C=C1C(=O)O[C@H]2[C@H]1CC/C(COC(=O)NCc1ccc(Cn3c(=O)sn(CCCC)c3=O)cc1)=C\CC[C@@]1(C)O[C@@H]21`, the growth is 26.2% in assay [1]; 53.3% in assay [2]; 40.8% in assay [3]; -47% (active) in assay [4]; 7.24% (active) in assay [5]; 3.34% (active) in assay [6]. Besides, the growth was 97.7% in assay [7] and 101% in assay [8].

The values above are taken from PubChem BioAssay (NCI).
